Test results reported in PubChem BioAssay (NCATS).
Inconclusive results are not listed. Activity calls are given as the source filed them. Calls come from the whole dose curve; as a rule, active = well fitted inhibition curve with a large enough effect; inconclusive = small, poorly fitted or top-dose-only effect; inactive = no such curve, though single readings can be large or run the other way.

Test: qHTS assay for measurement of the activity of small molecule inhibitors on Zika virus induced Caspase-3 activity in human iPSC derived neural progenitor cells (hNPCs) (AID 1224857); note: nearly all actives have a fitted effect of over 65% in size
Settings: hNPCs ZIKV-induced caspase-3/7, Caspase-Glo luminescence, 6 h; series mostly up to 45.7 µM
Excerpt: National Center for Advancing Translational Sciences [NCATS]
Johns Hopkins University School of Medicine
Increase in the Caspase-3 activity indicates an activation of apoptosis cell death pathway caused by Zika virus infection in certain types of neuronal cells including human neural progenitor cells (hNPCs), astrocytes, and astrocytoma cell line (SNB-19). This cell-based caspase-3 activity assay measures the increased caspase-3 activity in the human iPSC derived neural progenitor cells (hNPCs) after a 6-hour Zika virus infection with a luminescence readout. A decrease in the luminescence signal in this assay by small molecule treatment indicates an inhibitory effect of that small molecule on the Zika virus induced caspase-3 activity that may correlate with its effect on reduction of Zika virus caused cell death.
The medium for hNPCs consists of DMEM/F12, N2 supplement (ThermoFisher, Cat.# 17502048), NEAA (ThermoFisher, Cat. # 11140050), 2 ug/ml heparin, 2 uM cyclopamine, and B27 (ThermoFisher, Cat. # 17504044). A Caspase-Glo 3/7 assay kit (catalog number G8092; Promega, Madison, WI) was used to detect caspase-3 activity induced by Zika virus infection in human cells. The reagent mixture was reconstituted as described in the protocol from the manufacturer. Polystyrene tissue culture treated and PDL coated white plates were obtained from Greiner Bio-One (Monroe, NC). Cells were seeded in 384- or 1536-well assay plates and cultured at 37 C with 5% CO2 for 16 to 20 hours. The typical cell seeding density in the 1536-well plate assay is 350 cells/well in 3 ul medium for hNPCs in tissue culture treated plates. Compounds were added to cells and incubated for one hour before addition of ZIKV solution to cells (2 FFU/cell). After incubation at 37 C with 5% CO2 for 6 hours, the reagent mixture of Caspase-Glo 3/7 assay kit was added to each well, followed by incubation at room temperature for 30 minutes. The luminescence intensity of the assay plates was measured using a ViewLux plate reader (PerkinElmer). Data were normalized by using the cell-containing wells without ZIKV as a negative control (0% induction of caspase 3/7 activity) and wells containing ZIKV infected cells (Caspase-3 activity induced) as a positive control (100% induction of caspase 3 activity). The percentage inhibitions of the increased Caspase-3 activity by small molecule inhibitors were then calculated.
For `CCCCC/C=C\C/C=C\C/C=C\C/C=C\CCCC(=O)NCC(=O)O`, the outcome was “inactive”. For `O=c1[nH]c2ccccc2n1C1CCNCC1`, the outcome was “inactive”. For `Clc1ccc(C(c2ccc(Cl)cc2)C(Cl)(Cl)Cl)cc1`, the outcome was “inactive”. In the case of `CN1CC[C@]23c4c5ccc(O)c4O[C@H]2[C@@H](O)C=C[C@H]3[C@H]1C5`, the outcome is reported as “inactive”. For `CCC(CC)(CNC(=O)CCCO)c1cccc(OC)c1`, the outcome was “inactive”. For `c1ccc(CN2CCNCC2)cc1`, the outcome was “inactive”. In the case of `O=C1CN=C(c2ccccc2)c2cc([N+](=O)[O-])ccc2N1`, the outcome is reported as “inactive”. In the case of `C=C(C)[C@H]1CN[C@H](C(=O)O)[C@H]1CC(=O)O`, the outcome is reported as “inactive”. In the case of `ClCCN1CCCC1`, the outcome is reported as “inactive”. In the case of `[N-]=[N+]=CC(=O)OC[C@H](N)C(=O)O`, the outcome is reported as “inactive”. With `CC(C)N(CCC(C(N)=O)(c1ccccc1)c1ccccn1)C(C)C` (stereo not given) the outcome was “inactive”. For `C[C@H](N)C(=O)c1ccccc1`, the outcome was “inactive”. In the case of `CCN[C@@H](C)Cc1cccc(C(F)(F)F)c1`, the outcome is reported as “inactive”. In the case of `CN1CC[C@]23c4c5ccc(O)c4O[C@H]2[C@@H](O)CC[C@H]3[C@H]1C5`, the outcome is reported as “inactive”. For `CC(C(=O)c1ccccc1)N(C)C` (stereo not given), the outcome was “inactive”. For `CCC1(c2ccccc2)C(=O)N(COC)C(=O)N(COC)C1=O`, the outcome was “inactive”. With `C[C@]12CC[C@@H]3c4ccc(OC(=O)N(CCCl)CCCl)cc4CC[C@H]3[C@@H]1CC[C@@H]2O` the outcome was “inactive”. For `COC(=O)C(Cl)C(=O)OC`, the outcome was “inactive”. For `O=C1OC(c2ccc(O)c(S(=O)(=O)O)c2)(c2ccc(O)c(S(=O)(=O)O)c2)c2c(Br)c(Br)c(Br)c(Br)c21`, the outcome was “inactive”. In the case of `C[N+]1(C)[C@@H]2CC(OC(=O)[C@H](CO)c3ccccc3)C[C@H]1[C@@H]1O[C@@H]12` (stereo not given in full), the outcome is reported as “inactive”. With `CC(C)(N)Cc1ccccc1Cl` the outcome was “inactive”. With `CC(=O)OCC1=C(C(=O)O)N2C(=O)[C@@H](N)[C@H]2SC1` the outcome was “inactive”. With `O=P1(N(CCCl)CCCl)NCCCO1` (stereo not given) the outcome was “inactive”. With `COc1cccc(C(=O)CCN[C@@H](C)[C@H](O)c2ccccc2)c1` the outcome was “inactive”. With `CCC(C)C(C)(COC(N)=O)COC(N)=O` (stereo not given) the outcome was “inactive”. For `CCN(CC)CCc1c[nH]c2ccccc12`, the outcome was “inactive”. For `CN1C(=O)NC(=O)C(C)(C2=CCCCC2)C1=O` (stereo not given), the outcome was “inactive”. For `NC1=NC(=O)C(c2ccccc2)O1` (stereo not given), the outcome was “inactive”. For `CN(C)CCc1c[nH]c2cccc(OP(=O)(O)O)c12`, the outcome was “inactive”. For `COC(=O)[C@@H](N)CCCN/C(N)=N/[N+](=O)[O-]`, the outcome was “inactive”. For `CC(C)(C)NCC(O)c1ccccc1Cl` (stereo not given), the outcome was “inactive”. For `O=C(O)CCCc1ccc(N(CCCl)CCCl)cc1`, the outcome was “inactive”. For `Clc1cccc(SC2CCNCC2)n1`, the outcome was “inactive”. In the case of `O=C(N/N=C/c1ccc([N+](=O)[O-])o1)c1cc([N+](=O)[O-])cc([N+](=O)[O-])c1O`, the outcome is reported as “inactive”. With `O=[N+]([O-])O[C@H]1CO[C@H]2[C@@H]1OC[C@H]2O[N+](=O)[O-]` the outcome was “inactive”. For `C[C@]12CCC(=O)C=C1CC[C@@H]1[C@@H]2CC[C@]2(C)C(=O)CC[C@@H]12`, the outcome was “inactive”. With `CC(C)c1c(CN(C)C(C)Cc2ccccc2)n(C)n(-c2ccccc2)c1=O` (stereo not given) the outcome was “inactive”. For `C[C@@H]1CC2=CC(=O)CC[C@@H]2[C@H]2CC[C@@]3(C)[C@@H](CC[C@]3(C)O)[C@@H]21`, the outcome was “inactive”. With `NC(=O)c1cc([N+](=O)[O-])cc([N+](=O)[O-])c1` the outcome was “inactive”. For `CC(C)NC(C)C`, the outcome was “inactive”.
